D2 PAM-1 – positive allosteric modulators of human D2 dopamine receptor. P14416. HEK293 T-REx D2, calcium flux, EC20 dopamine potentiation. potentiation, % at 10 µM. 340,000 compounds, 0.34% hits. AID 485347;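 active means potentiation over 3 SD above the plate norm, cut at about 30% in these data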; further: 0% is about no effect
Target sequence (P14416 whole entry, looked up): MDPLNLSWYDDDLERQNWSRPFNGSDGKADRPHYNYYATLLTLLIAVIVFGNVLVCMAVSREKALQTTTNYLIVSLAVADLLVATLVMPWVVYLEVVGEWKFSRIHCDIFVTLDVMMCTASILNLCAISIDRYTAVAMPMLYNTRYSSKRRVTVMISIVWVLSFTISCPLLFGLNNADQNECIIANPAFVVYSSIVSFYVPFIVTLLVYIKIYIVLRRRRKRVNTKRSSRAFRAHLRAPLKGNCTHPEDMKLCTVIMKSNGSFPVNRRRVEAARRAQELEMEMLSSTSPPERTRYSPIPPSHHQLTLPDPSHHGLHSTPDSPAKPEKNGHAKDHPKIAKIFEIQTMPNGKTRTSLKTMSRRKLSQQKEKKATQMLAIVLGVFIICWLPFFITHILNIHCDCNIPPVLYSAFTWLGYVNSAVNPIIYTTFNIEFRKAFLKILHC
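Tetracycline-induced Hek293 Trex D2 cells, force-coupled to calcium, loaded with no-wash calcium dye. Compound added with 180 s kinetic read for agonism, then EC20 dopamine and a further 180 s read for potentiation.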
D2 ag-1 – human D2 receptor agonism in beta-arrestin assay. activation, % (test concentration not listed). 360,000 compounds, 0.084% hits. P14416. AID 624465. DiscoveRx PathHunter D2 beta-arrestin, luminescence, 90 min; 100% = 57 uM dopamine signal; in the data active means activation above about 40%; inconclusive means between about 15% and that limit
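Agonist mode: compounds alone added to overnight-plated D2 PathHunter cells for 90 min at 37 C, with 57 uM final dopamine (EC100) defining full response. Beta-arrestin recruitment detected by chemiluminescent reagent, read after 1 h at ambient temperature.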
D2 ag-2 – agonists of human D2 dopamine receptor. P14416. HEK293 T-REx D2 cells, calcium flux agonist mode. activation, % at 2 µM. 340,000 compounds, 0.53% hits. AID 485358;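 active means activation over 3 SD above normal in the single-dose calcium agonist read, cut at about 30% in these data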; further: 0% is about no effect
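Agonism is scored from calcium flux in a force-coupled, inducible HEK293 cell line expressing D2, read kinetically for 180 s after compound addition against dopamine controls.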
D2 PAM-2 – potentiates the human D2 dopamine receptor allosterically | potentiation, % (test concentration not listed) | DiscoveRx D2 beta-arrestin cells, luminescence, 90 min; 100% = 57 uM dopamine signal | 360,000 compounds, 0.23% hits | P14416; in the data active means potentiation above about 50%; inconclusive means mostly about 30% to 49%
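PathHunter D2 cells, attached overnight at 37 deg C, received compound in DMSO plus dopamine at EC20 (50 nM final) for 90 min at 37 deg C. Beta-arrestin recruitment was read as luminescence after 1 h with detection reagent at ambient temperature.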
D2 antag – D2 dopamine receptor (human) antagonism. inhibition, % at 10 µM. HEK293 TREx D2 cells, calcium flux, dopamine EC80. 340,000 compounds, 2% hits; in the data active means inhibition above about 30%; inactive means below that, where a call was filed; further: 0% is about no effect
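Tetracycline-induced HEK293 TREx cells expressing D2 receptor forced-coupled to calcium signalling, loaded with no-wash calcium dye. Compounds added and calcium flux read 180 s, then dopamine added at EC80 and read a further 180 s.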
Numbers without * were called inactive; u = inconclusive; x = not tested or not shown; ! = a repeat was not active. Shown are actives, neighbours in structure and some others; about 2.4% of the full set was active somewhere.

SMILES	D2 PAM-1	D2 ag-1	D2 ag-2	D2 PAM-2	D2 antag
CCOc1ccc(CCNC(=O)c2c3c(nc4ccccc24)C(=O)N(C2CCCCC2)C3)cc1	-9.1	x	1.2	x	x
CCOC(=O)c1c(C)oc2c1c(C(c1ccncc1)N1CCOCC1)c(O)c1ccccc12 (centres undefined)	x	7.9	0.0	69.2*	-7.3
COCCCNC(=O)Cn1c(=O)n(-c2cccc(C)c2)c(=O)c2c1c1cc(C)ccc1n2C	14.2	x	-0.2	x	x
CCCN(C(=O)c1c(-c2ccccc2)noc1C)c1c(N)n(Cc2ccccc2)c(=O)[nH]c1=O	-2.6	-0.4	-1.3	-2.4	65.5*
COc1ccc(C2C(O)C(c3c[nH]c4ccccc34)=NN2C(=O)CCl)cc1 (centres undefined)	-4.2	-4.4	0.0	5.6	31.6*
CCc1nn(C(CC)C(=O)NCCCN2CC(C)CC(C)C2)c(=O)c2cc3oc(C)cc3n12 (centres undefined)	-32.7	-3.9	-0.3	-35.0	63.7*
Cc1oc(C(C)(C)C)cc1C(=O)NC1CCN(Cc2ccccc2)CC1	-22.9	-4.6	0.6	-19.7	85.3*
Cc1ccc(C)c(CN2C(=O)c3ccccc3S(=O)c3ccc(C(=O)NCc4ccco4)cc32)c1 (centres undefined)	6.7	x	1.3	x	x
CC1(C(=O)NC2CCN(Cc3ccccc3)CC2)CCN1Cc1ccc2ccccc2c1 (centres undefined)	x	-5.9	x	-13.2	x
CCc1nn(CC(=O)NCc2ccccc2Cl)c(=O)c2cc3ccccc3n12	1.4	x	-0.1	x	x
COC(=O)c1ccccc1NC(=O)Nc1cccs1	-6.8	-2.1	-0.3	-23.9	37.9*
Cc1ccc(NC(=O)CSc2nc3nc(C)c(Cc4ccccc4)c(C)n3n2)cc1	-8.7	x	0.5	x	x
Cc1ccc(C2=NC(c3ccccc3)=Nc3ccc(Cl)cc3N2)cc1	-2.4	x	0.1	x	x
Cc1oc(-c2cccc(F)c2)nc1CN1CCCCC1CCn1cccn1 (centres undefined)	-21.4	-3.4	1.3	-7.0	45.2*
CC(C)C(=O)NCCSc1c[nH]c2ccccc12	6.7	-1.3	0.3	-3.0	31.1*
CCc1c(-c2ccccc2)nc2ccccc2c1C(=O)NCc1ccc(C)cc1	-10.4	x	0.2	x	x
NC(=O)C1CCN(C(=O)CN2CCc3ccccc32)CC1	-14.0	1.5	-0.7	0.7	45.3*
Cc1c(C)c2ccc(OC(C)C(=O)N3C[C@H]4C[C@@H](C3)c3cccc(=O)n3C4)c(C)c2oc1=O (some centres undefined)	-4.7	-6.7	0.4	-20.1	15.5
O=C(CCc1nnc(-c2ccc(-c3ccccc3)cc2)o1)N1CCCCC1	16.0	6.9	1.4	-5.6	62.2*
COc1ccc(-c2ccc(CCC(=O)O)n2CC(=O)Nc2cccc(C(F)(F)F)c2)cc1	-3.5	x	19.8	x	x
O=C(N/N=C/c1cn(-c2ccccc2)nc1-c1cc2ccccc2o1)c1c[nH]c2ccccc12	4.1	-1.7	-0.9	4.7	34.3*
COc1cc(Nc2nc3ccccc3c3nnc(C)n23)cc(OC)c1	-1.6	x	-0.8	x	x
COc1ccc(S(=O)(=O)NCCc2sc(-c3cccc(C)c3)nc2C)cc1	11.9	x	-0.1	x	x
COc1ccc(C(=O)NCC(=O)N/N=C/c2c(C)[nH]c3ccccc23)cc1	-4.1	1.2	-1.1	-26.9	52.7*
COc1cc(CN2CCN(CCc3ccccc3)C(CCO)C2)cc(OC)c1 (centres undefined)	-15.8	-7.3	0.1	-50.3	18.8
SMILES	D2 PAM-1	D2 ag-1	D2 ag-2	D2 PAM-2	D2 antag
Cc1noc2nc(C(=O)O)nc(N3CCCCC3)c12	-3.1	x	0.0	x	x
Fc1ccc(OCCOCCN2CCCC2)cc1	x	2.7	x	-4.6	x
CCCn1c(=O)n(-c2cc(Cl)c(OC)cc2OC)c(=O)c2c3c(sc21)CN(C(C)=O)CC3	6.4	x	-0.5	x	x
COc1ccc(CC(=O)Nc2ccc(-c3noc(-c4cc(OC)c(OC)c(OC)c4)n3)cc2)cc1	42.2*	3.1	-0.3	-15.8	-24.9
Cn1c(=O)[nH]c(=O)c2c1ncn2CCN1CCOCC1	6.2	-1.2	0.2	-17.9	38.1*
Cc1ccccc1OCc1ccc(-c2nc(C#N)c(NCCCN(C)C)o2)o1	-20.5	x	2.1	x	x
CCOC(=O)Cn1nc(-c2ccccc2)c2ccccc2c1=O	-4.0	-0.9	-0.8	-11.5	-2.8
COc1ccc(CCNC(=O)CCCn2c(=O)c3cccn3c3ccc(F)cc32)cc1OC	2.4	x	2.5	x	x
O=C(COC(=O)c1ccc([N+](=O)[O-])o1)NCc1ccccc1	x	3.9	x	22.2	x
COCCN1C(=O)c2ccc(C(=O)O)cc2C1=O	38.8*	-1.7	-0.3	-4.6	-4.2
Cc1c(NS(=O)(=O)c2ccc(NC(=O)CCC(=O)O)cc2)c(=O)n(-c2ccccc2)n1C	-4.2	8.0	1.2	-7.3	30.1*
COc1ccccc1N1CCN(CC(O)COCc2cccs2)CC1 (centres undefined)	-32.9	-1.3	1.8	-10.3	80.7*
O=C(NCCc1ccc(Cl)cc1)C(=O)NCC(c1ccc2c(c1)OCO2)N1CCOCC1 (centres undefined)	6.8	x	-8.4	x	x
CCN1CCc2nc(SCC(=O)Nc3ccc(OC)cc3)c(C#N)cc2C1	-23.3	-2.3	0.2	-19.9	35.7*
Cc1cc(Nc2ccccc2)nn1C(=O)c1ccc([N+](=O)[O-])cc1	-4.7	3.6	0.3	55.7*	0.9
O=C(NCc1ccccc1Br)c1cnc2sc(N3CCCCCC3)nn2c1=O	11.9	x	-0.1	x	x
CCOC(=O)CSc1nc2cc3c(cc2cc1CC)OCCO3	74.8*	-5.3	1.3	-23.0	-12.7
Cc1ccccc1C(=O)Nc1ccc(C(=O)OCc2cc(=O)n3nc(C(C)C)sc3n2)cc1	1.9	x	1.1	x	x
COc1ccc([N+](=O)[O-])cc1/C=N/NC(=O)/C(=C\c1cccs1)NC(=O)c1ccccc1	-26.4	-3.5	-0.3	-11.9	42.8*
Cc1ccc(CCNS(=O)(=O)c2cc(-c3cc(C)no3)ccc2C)cc1	4.3	x	0.4	x	x
CCC(=O)N1CCc2cc(OC)c(OC)cc2C1COc1ccccc1OC (centres undefined)	38.4*!	-2.5	0.1	-3.4	7.4
COc1ccc(-c2nc(CCNC(=O)Cc3ccc(F)cc3)cs2)cc1	11.2	x	0.4	x	x
CC(C)(C)OC(=O)NCCCCCNC(=O)c1nc[nH]c1C(=O)NCC(=O)OCc1ccccc1	x	u	x	52.0*	x
O=C(/C=C/c1ccc(OC(F)F)cc1)OCC(=O)N1CCC(c2ccccc2)=N1	-4.3	-0.6	3.0	3.1	38.6*
COc1cccc(Nc2nc(=O)[nH]nc2C)c1	x	-2.5	-0.7	-3.4	34.2*
COc1ccc(N2CCN(C(c3cccs3)C(C)NC(=O)C(=O)N3CCOCC3)CC2)cc1 (centres undefined)	-3.9	-0.6	-1.3	1.1	-15.0
CC(C)Oc1ccc(C(=O)N(Cc2ccc(N(C)C)cc2)Cc2ccco2)cc1	-2.7	x	-1.0	x	x
Cc1ccc2c(=O)cc(C(=O)Nc3c(C)n(C)n(-c4ccccc4)c3=O)oc2c1	-11.4	x	-0.5	x	x
CCc1nn(C(CC)C(=O)NCCCc2ccccc2)c(=O)c2cc3occc3n12 (centres undefined)	-4.1	0.4	-0.2	-14.8	1.3
